Source: PubChem
The list is not random: actives were taken first. Their share in the collection is about 19%.
uPA generation = qHTS for Inhibitors of Cell Surface uPA Generation | AID 540303, 2011 | 0.31% of 330,000 active | Potency, µM (doses to about 38.3 µM), inactives show at the highest dose activity change, negative = inhibition, hits mostly inhibitors | cell surface uPA generation assay, qHTS; active = well fitted inhibition curve with a large enough effect; inconclusive = small, poorly fitted or top-dose-only effect; inactive = no such curve, though single readings can be large or run the other way; tested in mouse RAW 264.7 cells; note: potency is the fitted concentration of half-maximal effect; nearly all actives have a fitted effect of over 55% in size
HT1080 IDH1KD tx = qHTS for induction of synthetic lethality in tumor cells producing 2HG: qHTS for the HT-1080-IDH1KD cell line | 2% of 360,000 active | Potency, µM (top dose mostly 46.1 µM), for inactives: top-dose activity, negative = toxicity, usual class: cytotoxic | HT-1080 IDH1 knockdown viability, ATP luminescence, 48 h;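 note: potency is the fitted concentration of half-maximal effect; 0% = DMSO wells and -100% = cell-free medium wells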
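Assay cells: HT-1080 with IDH1 knockdown, 750 per well, RPMI/5% FBS. Exposure: 48 h at 37 °C following 2 h pre-incubation. Read: CellTiter-Glo luminescence; fitted concentration-response, curve class assigned.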
HT1080NT lethal = qHTS for induction of synthetic lethality in tumor cells producing 2HG: qHTS for the HT-1080-NT fibrosarcoma cell line | Potency, µM (titrated, usually from 46.1 µM), for the others: top-dose activity, negative = less viability, most hits filed as cytotoxic | 1.6% of 360,000 active | AID 686970, 2013 | HT-1080-NT fibrosarcoma viability, CellTiter-Glo ATP luminescence, 48 h;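 note: NT is the 2HG producing partner of a matched IDH1 knockdown line; potency is the fitted concentration of half-maximal effect; 0% = DMSO-treated cells and -100% = media-only wells without cells; nearly all actives have a fitted effect of over 55% in size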
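Viability by CellTiter-Glo luminescence after 48 h compound exposure at 37C of HT-1080-NT cells (750/well, RPMI, 5% FBS). % activity scaled between DMSO wells and medium-only wells, then curve-fitted and categorized by curve class.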
TDP1 cell noCPT = qHTS for Inhibitors of human tyrosyl-DNA phosphodiesterase 1 (TDP1): qHTS in cells in absence of CPT. DT40 Tdp1-/- hTDP1 cells, no CPT, ATP luminescence, 48 h. 15% of 420,000 active. Potency, µM (doses to about 46.2 µM), for the others: at the highest dose activity change, negative = growth inhibition, hits mostly inhibitors; note: potency is the fitted concentration of half-maximal effect; nearly all actives have a fitted effect of over 55% in size
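Cells were dispensed at 400 per well, compounds added by pin tool, plates incubated ≥48 hr at 37 °C, then CellTiter-Glo added for 30 min at room temperature before luminescence reading. Line: DT40 Tdp1-/- complemented with hTDP1; camptothecin omitted.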
TDP1 cell CPT = qHTS for Inhibitors of human tyrosyl-DNA phosphodiesterase 1 (TDP1): qHTS in cells in presence of CPT; chicken DT40 Tdp1-/-;hTDP1 cells + 20 nM CPT, ATP luminescence, 48 h; Potency, µM (doses to about 46.2 µM), inactives show at the highest dose activity change, negative = growth inhibition, usual class: inhibitors; 12% of 420,000 active; note: potency is the fitted concentration of half-maximal effect; nearly all actives have a fitted effect of over 55% in size
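Chicken DT40 Tdp1-/- cells complemented with human TDP1, 400 cells/well, exposed to compounds plus 20 nM camptothecin for at least 48 h at 37 C; viability read as ATP content by CellTiter-Glo luminescence.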
IL1B secr inh = qHTS for Inhibitors of Inflammasome Signaling: IL-1-beta AlphaLISA Primary Screen; THP-1 LPS/ATP IL-1B secretion, AlphaLISA, 16 h; stronger effect = lower value; activity change, % at 57.5 µM; 4.7% of 360,000 active; in the data active = activity change below about -50%; inconclusive = mostly about -30% to -49%
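THP-1 cells pretreated 1 hr with compounds (up to 57.5 uM final), then stimulated with LPS (250 ng/mL final) plus ATP (1.25 mM final); secreted IL-1B measured by AlphaLISA after 16 hr, decreased signal indicating inhibition.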
An asterisk follows results filed as active. Unless noted, calls come from the whole dose curve; as a rule, active = well fitted curve in the direction sought with a large enough effect; inconclusive = small, poorly fitted or top-dose-only effect, or another doubt; inactive = no such curve, though single readings can be large; an effect the other way counts as inactive or inconclusive. Unless noted, % is set by controls: 0 for no effect and ±100 for the full control effect.

Screening Cn1c(=O)[nH]c(=O)c2c1nc(CN1CCN(c3cccc(Cl)c3)CC1)n2CCN1CCOCC1 returned uPA generation -3%, HT1080 IDH1KD tx 4%, HT1080NT lethal 3%, TDP1 cell noCPT inconclusive, TDP1 cell CPT 4% and IL1B secr inh -13.
Screening COC(=O)C1CCN(C(c2ccccc2Cl)c2sc3nc(-c4ccco4)nn3c2O)CC1 (configuration not stated) returned TDP1 cell noCPT -10% and TDP1 cell CPT -28%.
OC1CCC(Nc2ncnc3sccc23)CC1 (configuration not stated) was read as uPA generation 3%, HT1080 IDH1KD tx -11%, HT1080NT lethal -10%, TDP1 cell noCPT inconclusive, TDP1 cell CPT -14% and IL1B secr inh -3.
Screening CCOc1ccc(NS(=O)(=O)c2ccc(C(=O)N3CCCCCC3)cc2)cc1 returned uPA generation -5%, HT1080 IDH1KD tx -22%, HT1080NT lethal -11%, TDP1 cell noCPT 18µM*, TDP1 cell CPT 15µM* and IL1B secr inh -14.
For O=S(=O)(c1ccc(F)cc1)N1CN(Cc2ccco2)c2nc3ccccc3nc21 the results were uPA generation -14%, HT1080 IDH1KD tx 0%, HT1080NT lethal -11%, TDP1 cell noCPT inconclusive, TDP1 cell CPT inconclusive and IL1B secr inh 9.
Cc1ccc(NC(=O)CN(C)CCOc2ccccc2)c([N+](=O)[O-])c1 was read as uPA generation -5%, HT1080 IDH1KD tx 1%, HT1080NT lethal 0%, TDP1 cell noCPT -16%, TDP1 cell CPT inconclusive and IL1B secr inh -3.
Cc1cccc(NC(=O)Cn2c(=O)n(Cc3nc(-c4ccccc4)no3)c(=O)c3ccccc32)c1 was read as TDP1 cell noCPT inconclusive and TDP1 cell CPT -29%.
Screening Cc1ccc([N+](=O)[O-])cc1S(=O)(=O)n1ccnc1C returned uPA generation 1%, HT1080 IDH1KD tx -31%, HT1080NT lethal -8%, TDP1 cell noCPT 18µM*, TDP1 cell CPT 21µM* and IL1B secr inh 2.
Screening O=C(CSc1n[nH]c(-c2ccccn2)n1)Nc1ccc(F)cc1 returned uPA generation -10%, HT1080 IDH1KD tx inconclusive, HT1080NT lethal inconclusive, TDP1 cell noCPT 7.3µM*, TDP1 cell CPT inconclusive and IL1B secr inh 13.
`COc1ccccc1C(=O)COC(=O)c1ccc(N(C)C)cc1` gave HT1080 IDH1KD tx -2%, HT1080NT lethal 0%, TDP1 cell noCPT 18µM*, TDP1 cell CPT inconclusive and IL1B secr inh -11.
COc1ccc(NC(=O)C2CCN(S(=O)(=O)c3c(C)noc3/C=C/c3cccs3)CC2)cc1 was read as TDP1 cell noCPT inconclusive and TDP1 cell CPT -27%.
`COc1cc2c(cc1OC)CN(C(=O)CSc1ccccc1C)CC2` gave uPA generation 3%, HT1080 IDH1KD tx 3%, HT1080NT lethal -5%, TDP1 cell noCPT inconclusive, TDP1 cell CPT inconclusive and IL1B secr inh -60*.
Screening Cc1cc(C(F)F)n2nc(C(=O)Nc3sc4c(c3C(N)=O)CCC4)nc2n1 returned uPA generation 1%, HT1080 IDH1KD tx 17%, HT1080NT lethal 21%, TDP1 cell noCPT inconclusive, TDP1 cell CPT inconclusive and IL1B secr inh inconclusive.
CN(C)CCCN(C(=O)c1ccco1)c1nc2ccc(Br)cc2s1 was read as uPA generation 6%, HT1080 IDH1KD tx 21µM*, HT1080NT lethal 23µM*, TDP1 cell noCPT 23µM*, TDP1 cell CPT 23µM* and IL1B secr inh -70*.
For COc1ccc(O)c(C(=O)CC(=O)c2ccccc2C)c1 the results were uPA generation -14%, HT1080 IDH1KD tx inconclusive, HT1080NT lethal -2%, TDP1 cell noCPT 5.8µM*, TDP1 cell CPT 7.3µM* and IL1B secr inh 29.
`CCC(=O)N1CCc2cc(S(=O)(=O)N3CCN(c4ccccc4)CC3)ccc21` gave uPA generation 8%, HT1080 IDH1KD tx -1%, HT1080NT lethal 5%, TDP1 cell noCPT 5%, TDP1 cell CPT -9% and IL1B secr inh 2.
For CO/N=C1\CN(c2nc3c(cc2F)c(=O)c(C(=O)O)cn3C2CC2)CC1CN (configuration not stated) the results were TDP1 cell noCPT 4.6µM* and TDP1 cell CPT 4.6µM*.
For CCOC(=O)C(CC)(CC)C(=O)/C=C/c1ccc(OC)cc1 the results were uPA generation inconclusive, HT1080 IDH1KD tx -4%, HT1080NT lethal -10%, TDP1 cell noCPT 18µM*, TDP1 cell CPT inconclusive and IL1B secr inh 1.
`CC(=O)N(Cc1ccccc1C)c1cccc(C)c1C` gave uPA generation 3%, HT1080 IDH1KD tx 14%, HT1080NT lethal -2%, TDP1 cell noCPT -24%, TDP1 cell CPT -14% and IL1B secr inh 27.
Screening c1ccc2c(N3CCCC3)nc(-c3ccncc3)nc2c1 returned uPA generation 4%, HT1080 IDH1KD tx -4%, HT1080NT lethal -2%, TDP1 cell noCPT 18µM*, TDP1 cell CPT inconclusive and IL1B secr inh -80*.
For c1ccc(-c2[nH]ncc2CN2CCc3ccccc3C2)cc1 the results were uPA generation 0%, HT1080 IDH1KD tx -19%, HT1080NT lethal -16%, TDP1 cell noCPT -28%, TDP1 cell CPT 4% and IL1B secr inh -1.
CCc1nc2c(OCc3cccc(Cl)c3)cccn2c1N(C)C(=O)Nc1ccccc1OC was read as HT1080 IDH1KD tx inconclusive, HT1080NT lethal inconclusive, TDP1 cell noCPT 23µM*, TDP1 cell CPT 18µM* and IL1B secr inh -19.
Screening COC(=O)[C@@]12C[C@@H](CC(=O)NCCc3ccccc3OC)C(=O)N(Cc3cccc4ccccc34)C1=CCC(C)(C)C2 returned HT1080 IDH1KD tx -23%, HT1080NT lethal inconclusive, TDP1 cell noCPT inconclusive, TDP1 cell CPT inconclusive and IL1B secr inh 0.
Screening O=C(COc1ccc(Cl)cc1)Nc1ccc(C(=O)OCc2cc(=O)n3ccsc3n2)cc1 returned TDP1 cell noCPT inconclusive and TDP1 cell CPT 15µM*.
Screening COc1ccc(C(=O)CCC(=O)Nc2cc(C)ccc2C)cc1 returned TDP1 cell noCPT -23% and TDP1 cell CPT -3%.
